From PubChem BioAssay (Tox21) come the findings set out here.

Test [1] deals with Progesterone receptor (Homo sapiens) (UniProt P06401). Put plainly: qHTS assay to identify small molecule agonists of the progesterone receptor (PR) signaling pathway (AID 1346784; calls by dose curve; further: nearly all actives have a fitted effect of over 30% in size). The note with it: PR-UAS-bla HEK293T, beta-lactamase FRET ratio, 16 h; series mostly up to 92.4 µM. The method in brief:
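Agonist qHTS: compounds pinned onto 3,000 PR-UAS-bla HEK 293T cells per well in charcoal-stripped serum medium, 16hr at 37C, then beta-lactamase activity measured by LiveBLAzer FRET fluorescence after 2 hours at room temperature.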
(Quantitative high-throughput screening tests each substance at several concentrations.)

For test [2] the target is unchanged. The experiment in a line: qHTS assay to identify small molecule antagonists of the progesterone receptor (PR) signaling pathway (AID 1346795; active means well fitted inhibition curve with a large enough effect in the signal ratio in the repeat runs, not every such curve was filed as active; the % refers to the signal ratio; further: potency means the concentration at half of the fitted maximal effect). Particulars: PR-UAS-bla HEK293T, beta-lactamase FRET ratio, 16 h; series mostly up to 92.4 µM. The method in brief:
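Antagonist mode with agonist R5020 at 1 nM final and 16 hr incubation at 37C. Reporter was beta-lactamase driven by UAS in HEK293T (PR-UAS-bla), 2% charcoal-stripped serum; signal from LiveBLAzer FRET substrate, 2 hr at room temperature.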

Test [3] in a line: qHTS assay to identify small molecule antagonists of the progesterone receptor (PR) signaling pathway - cell viability counter screen (AID 1346798). Further: nearly all actives have a fitted effect of over 50% in size. Particulars: PR-UAS-bla HEK293T viability, CellTiter-Glo luminescence, 16 h; series mostly up to 92.4 µM. A digest of the protocol:
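Cytotoxicity read as CellTiter-Glo luminescence (30 min, room temperature) in the same wells as the beta-lactamase readout. HEK293T PR-UAS-bla cells in charcoal-stripped 2% FBS received compound and R5020, then 16 h at 37C, 5% CO2.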

Test [4] is described as follows: qHTS assay to identify small molecule agonists of the progesterone receptor (PR) signaling pathway - cell viability counter screen (AID 1346799; calls by dose curve; further: nearly all actives have a fitted effect of over 45% in size). The note with it: PR-UAS-bla HEK293T viability, CellTiter-Glo luminescence, 16 h; series mostly up to 92.4 µM. A digest of the protocol:
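Cytotoxicity measured by CellTiter-Glo luminescence (30 min, RT) in the same wells as the PR beta-lactamase agonist read. Those HEK293T cells had 16 h compound treatment at 37 C in 2% charcoal-stripped FBS medium.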

A short description of test [5]: qHTS assay to identify small molecule antagonists of the TGF-beta/Smad signaling pathway - cell viability counter screen (AID 1346824). Further: nearly all actives have a fitted effect of over 50% in size. Particulars: SBE-bla HEK293T viability, CellTiter-Glo luminescence; series mostly up to 76.8 µM. A digest of the protocol:
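SBE-bla HEK 293T cells, incubated overnight, then compound plus 0.25 ng/mL TGF-beta1 (stock added) for 5 hr at 37 C. Viability was read in the same wells by CellTiter-Glo luminescence after 30 min at room temperature.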

Test [6] can be described thus: qHTS assay to identify small molecule agonists of the TGF-beta/Smad signaling pathway - cell viability counter screen (AID 1346829). Further: top concentration of the series differs between compounds; nearly all actives have a fitted effect of over 45% in size. Particulars: SBE-bla HEK293T viability, CellTiter-Glo luminescence, 5 h; series mostly up to 76.8 µM. A digest of the protocol: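 After overnight seating at 37 C and 5% CO2, reporter cells got compounds for 5 hr and FRET substrate for 2 hr; cell viability then came from CellTiter-Glo luminescence.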

The nature of test [7]: qHTS assay to identify small molecule agonists of the TGF-beta/Smad signaling pathway (AID 1346859; active means well fitted activation curve with a large enough effect in the signal ratio in the repeat runs, not every such curve was filed as active; the % refers to the signal ratio; further: potency means the concentration at half of the fitted maximal effect). The note with it: SBE-bla HEK293T, TGF-beta/Smad beta-lactamase reporter, 5 h; series mostly up to 76.8 µM. A digest of the protocol: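 Fluorescence (ex 405 nm; em 460 and 530 nm) was read 2 h after LiveBLAzer FRET substrate at RT. The preceding compound treatment of overnight-plated SBE-bla HEK293T cells lasted 5 h at 37 C.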

Test [8] is described as follows: Human pregnane X receptor (PXR) small molecule agonists, qHTS cell viability counter screen (AID 1346977). Further: nearly all actives have a fitted effect of over 50% in size. Further: potency means the concentration at half of the fitted maximal effect. Particulars: PXR-Luc HepG2 viability, CellTiter-Fluor, 24 h; series mostly up to 92.4 µM. A digest of the protocol:
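Same-well viability read: CellTiter-Fluor added after 23 hr compound exposure, fluorescence measured 1 hr later. Cells were PXR-Luc HepG2 seeded at 2,000/well in 5% charcoal-stripped FBS medium, rested 5 hr before dosing at 37 C.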

A short description of test [9]: Caspase-3/7 induction in HepG2 cells by small molecules, qHTS assay (AID 1346978). Further: nearly all actives have a fitted effect of over 15% in size. Particulars: HepG2 caspase-3/7 activation, Caspase-Glo luminescence, 17 h; series mostly up to 92.4 µM. The method in brief:
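Wild-type HepG2 cells, 2,000/well, settled 5 hr at 37 C and 5% CO2, then compound-treated for 17 hr; caspase-3/7 activity read by luminescent Caspase-Glo 3/7 after 30 min at room temperature.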

Test [10] can be described thus: Caspase-3/7 induction in CHO-K1 cells by small molecules, qHTS cell viability counter screen (AID 1346979). Further: nearly all actives have a fitted effect of over 35% in size. Further: potency means the concentration at half of the fitted maximal effect. Particulars: CellTiter-Fluor fluorescence, 17 h; series mostly up to 92.4 µM. A digest of the protocol: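 Cytotoxicity counter screen: CellTiter-Fluor added to compound-treated wild-type CHO-K1 cells at 16 h (37C, 5% CO2), fluorescence measured 1 h later; same wells as caspase-3/7 measurement.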

Test [11] is described as follows: Caspase-3/7 induction in CHO-K1 cells by small molecules, qHTS assay (AID 1346980). Further: nearly all actives have a fitted effect of over 15% in size. Further: potency means the concentration at half of the fitted maximal effect. Particulars: CHO-K1 caspase-3/7 induction, Caspase-Glo luminescence, 17 h; series mostly up to 92.4 µM. A digest of the protocol: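 Wild-type CHO-K1 cells exposed to compounds for 17hr at 37 C, 5% CO2. Caspase-3/7 activity then measured by Caspase-Glo 3/7 luminescence after 30min at room temperature.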

Test [12] can be described thus: Caspase-3/7 induction in HepG2 cells by small molecules, qHTS cell viability counter screen (AID 1346981). Further: nearly all actives have a fitted effect of over 30% in size. Particulars: CellTiter-Fluor fluorescence, 17 h; series mostly up to 92.4 µM. The method in brief: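 Multiplexed with the caspase-3/7 assay: HepG2 cells, 16 hr compound treatment, CellTiter-Fluor viability detection by fluorescence.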
Test [13] deals with Nuclear receptor subfamily 1 group I member 2 (Homo sapiens) (UniProt O75469). The experiment in a line: Human pregnane X receptor (PXR) small molecule agonists, qHTS assay (AID 1346982). Further: nearly all actives have a fitted effect of over 35% in size. Further: potency means the concentration at half of the fitted maximal effect. Particulars: PXR-Luc HepG2, CYP3A4 luciferase reporter, 24 h; series mostly up to 92.4 µM. The method in brief:
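We seeded PXR-Luc HepG2 cells in assay medium containing 5% charcoal-stripped FBS, added compounds 5 hr later, incubated 24 hr, and read luminescence with ONE-Glo reagent.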

Test [14] has as its target Cytochrome P450 2D6 (Homo sapiens) (UniProt P10635). The experiment in a line: Cytochrome P450 Family 2 Subfamily D Member 6 (CYP2D6) small molecule antagonists: luciferase reporter qHTS assay (AID 1671196). Further: nearly all actives have a fitted effect of over 50% in size. Further: potency means the concentration at half of the fitted maximal effect. The note with it: P450-Glo CYP2D6 enzyme assay, luciferin luminescence, 1 h; series mostly up to 115 µM. The method in brief:
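Luminescence (RLU), read 20 min after detection reagent, indicated CYP2D6 conversion of proluciferin to luciferin during a 1 h NADPH-dependent reaction at room temperature.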
Background: A reporter such as luciferase makes a cellular process visible.

The target of test [15] is Cytochrome P450 2C19 (Homo sapiens) (UniProt P33261). Put plainly: Cytochrome P450 Family 2 Subfamily C Member 19 (CYP2C19) small molecule antagonists: luciferase reporter qHTS assay (AID 1671197). Further: nearly all actives have a fitted effect of over 65% in size. Further: potency means the concentration at half of the fitted maximal effect. The note with it: P450-Glo CYP2C19 enzyme, luciferin luminescence, 1 h; series mostly up to 115 µM. A digest of the protocol:
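Inhibition of CYP2C19 was scored from loss of luminescence in a P450-Glo proluciferin substrate assay, NADPH-started and run 1 h at 37C, with ketoconazole as positive control.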

The target of test [16] is Thyrotropin-releasing hormone receptor (Homo sapiens) (UniProt P34981). The experiment in a line: qHTS assay to identify small molecule antagonists of the thyrotropin-releasing hormone receptor (TRHR) signaling pathway (AID 1346877; active means well fitted inhibition curve with a large enough effect in the repeat runs, not every such curve was filed as active). The note with it: TRHR-HEK293, TRH-induced calcium fluorescence, antagonist mode; series mostly up to 51.3 µM. The method in brief:
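Screening used HEK293 cells engineered with TRHR, with a brief 5 min room-temperature compound exposure preceding addition of TRH to 1 nM. The read-out was kinetic calcium-dye fluorescence, concentration-response from 15 doses in triplicate.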

For test [17] the target is unchanged. The experiment in a line: qHTS assay to identify small molecule agonists of the thyrotropin-releasing hormone receptor (TRHR) signaling pathway (AID 1346891; calls by dose curve). Particulars: TRHR-HEK293 calcium fluorescence, agonist mode; series mostly up to 57.6 µM. The method in brief: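 Agonist-mode intracellular calcium readout: kinetic fluorescence over 3 min at 1 s intervals after compound addition to TRHR-HEK293 cells (18 h seeded, 2 h dye-loaded at 37 C). Fifteen concentrations, triplicates.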

Several values for one entry are separate records, joined by “and”; a condition that tells them apart may be missing. Equal values may be shown once. Records with an inconclusive call do not appear. Some structures have more than one record in an assay (separate samples or runs), and their calls can disagree. Activity calls are given as the source filed them. Unless noted, the call rests on the fitted dose curve; in most records, active means well fitted curve in the direction sought with a large enough effect in the repeat runs; inconclusive means weak or mixed curves; inactive means no such curve, though single readings can be large; an effect the other way counts as inactive or inconclusive.

Chain of Progesterone receptor (Homo sapiens) (P06401 whole entry, looked up): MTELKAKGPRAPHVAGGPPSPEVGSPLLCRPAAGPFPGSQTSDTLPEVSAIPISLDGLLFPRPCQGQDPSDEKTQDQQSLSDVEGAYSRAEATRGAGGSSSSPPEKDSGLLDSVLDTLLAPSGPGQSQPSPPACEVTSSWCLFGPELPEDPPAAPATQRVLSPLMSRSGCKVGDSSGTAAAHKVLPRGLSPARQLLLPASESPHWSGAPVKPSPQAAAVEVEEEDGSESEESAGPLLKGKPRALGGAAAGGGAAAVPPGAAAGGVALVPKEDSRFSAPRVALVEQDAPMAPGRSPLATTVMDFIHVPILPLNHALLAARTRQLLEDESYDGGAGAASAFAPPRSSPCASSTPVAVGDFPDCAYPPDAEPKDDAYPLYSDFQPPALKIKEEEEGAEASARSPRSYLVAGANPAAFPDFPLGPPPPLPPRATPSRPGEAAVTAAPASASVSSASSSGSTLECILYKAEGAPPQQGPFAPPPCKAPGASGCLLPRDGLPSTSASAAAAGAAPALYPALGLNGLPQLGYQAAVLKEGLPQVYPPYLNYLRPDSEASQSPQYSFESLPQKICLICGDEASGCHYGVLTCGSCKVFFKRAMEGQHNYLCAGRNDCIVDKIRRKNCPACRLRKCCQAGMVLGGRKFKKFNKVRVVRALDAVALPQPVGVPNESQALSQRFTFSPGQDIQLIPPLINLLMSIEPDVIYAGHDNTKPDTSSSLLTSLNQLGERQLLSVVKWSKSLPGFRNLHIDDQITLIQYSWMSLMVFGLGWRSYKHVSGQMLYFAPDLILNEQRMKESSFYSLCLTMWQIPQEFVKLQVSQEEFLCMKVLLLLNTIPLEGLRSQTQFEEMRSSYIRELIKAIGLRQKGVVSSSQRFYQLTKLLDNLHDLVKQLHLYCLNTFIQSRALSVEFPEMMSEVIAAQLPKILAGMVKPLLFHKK
Chain of Cytochrome P450 2C19 (Homo sapiens) (P33261 whole entry, looked up): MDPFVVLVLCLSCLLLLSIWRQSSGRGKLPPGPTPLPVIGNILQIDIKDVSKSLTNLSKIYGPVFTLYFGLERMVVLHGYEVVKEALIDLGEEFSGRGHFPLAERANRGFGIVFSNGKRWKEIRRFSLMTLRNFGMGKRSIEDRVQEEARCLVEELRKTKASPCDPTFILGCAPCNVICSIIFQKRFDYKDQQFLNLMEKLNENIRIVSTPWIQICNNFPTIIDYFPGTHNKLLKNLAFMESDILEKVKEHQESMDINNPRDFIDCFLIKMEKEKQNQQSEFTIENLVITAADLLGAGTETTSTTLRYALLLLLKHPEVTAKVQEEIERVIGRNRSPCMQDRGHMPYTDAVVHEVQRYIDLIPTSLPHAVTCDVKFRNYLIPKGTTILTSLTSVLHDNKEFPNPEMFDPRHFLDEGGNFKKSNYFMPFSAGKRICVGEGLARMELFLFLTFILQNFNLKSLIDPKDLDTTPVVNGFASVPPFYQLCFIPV
Chain of Cytochrome P450 2D6 (Homo sapiens) (P10635 whole entry, looked up): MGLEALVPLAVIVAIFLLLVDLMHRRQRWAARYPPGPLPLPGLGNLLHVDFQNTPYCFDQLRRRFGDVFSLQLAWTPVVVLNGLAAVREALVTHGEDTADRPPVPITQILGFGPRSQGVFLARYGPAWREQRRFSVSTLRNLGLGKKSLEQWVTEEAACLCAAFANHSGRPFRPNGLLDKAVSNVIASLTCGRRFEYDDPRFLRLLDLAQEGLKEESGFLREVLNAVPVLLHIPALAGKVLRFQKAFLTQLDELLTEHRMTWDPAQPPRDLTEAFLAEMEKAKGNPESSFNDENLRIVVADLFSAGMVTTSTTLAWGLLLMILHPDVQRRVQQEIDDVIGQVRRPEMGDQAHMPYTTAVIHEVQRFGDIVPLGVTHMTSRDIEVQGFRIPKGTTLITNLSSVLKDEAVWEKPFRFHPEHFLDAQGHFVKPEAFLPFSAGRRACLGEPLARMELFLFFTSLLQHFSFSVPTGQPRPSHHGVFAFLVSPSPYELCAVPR
Chain of Thyrotropin-releasing hormone receptor (Homo sapiens) (P34981 whole entry, looked up): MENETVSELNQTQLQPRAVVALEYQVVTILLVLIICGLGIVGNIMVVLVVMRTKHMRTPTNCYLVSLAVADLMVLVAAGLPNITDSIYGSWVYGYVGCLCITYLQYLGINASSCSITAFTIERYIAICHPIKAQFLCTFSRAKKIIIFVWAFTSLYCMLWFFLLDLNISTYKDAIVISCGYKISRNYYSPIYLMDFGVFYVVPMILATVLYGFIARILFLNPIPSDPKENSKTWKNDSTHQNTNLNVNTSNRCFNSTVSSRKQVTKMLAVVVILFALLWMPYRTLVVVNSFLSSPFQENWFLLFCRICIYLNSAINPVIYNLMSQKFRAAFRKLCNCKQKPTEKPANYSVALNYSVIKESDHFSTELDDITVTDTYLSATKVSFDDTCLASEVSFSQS
Chain of Nuclear receptor subfamily 1 group I member 2 (Homo sapiens) (O75469 whole entry, looked up): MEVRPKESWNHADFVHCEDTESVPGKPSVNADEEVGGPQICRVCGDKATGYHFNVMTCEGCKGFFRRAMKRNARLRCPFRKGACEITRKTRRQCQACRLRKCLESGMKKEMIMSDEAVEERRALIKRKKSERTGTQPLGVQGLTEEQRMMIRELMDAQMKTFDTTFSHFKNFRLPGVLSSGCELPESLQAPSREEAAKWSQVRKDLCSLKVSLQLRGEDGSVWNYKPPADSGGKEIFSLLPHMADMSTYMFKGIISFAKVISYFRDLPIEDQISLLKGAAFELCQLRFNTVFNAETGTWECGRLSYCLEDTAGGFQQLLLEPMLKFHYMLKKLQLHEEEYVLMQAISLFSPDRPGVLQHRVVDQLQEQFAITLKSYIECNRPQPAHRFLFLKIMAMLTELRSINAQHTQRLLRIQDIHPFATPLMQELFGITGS

On to `O=C1O[C@H]([C@H](O)CO)C(O)=C1O`, for which the Potency entry in test [1], in [2], in test [3], in [4], in test [5] and in test [6] was “inactive” in each case. For the same compound, the Potency result in test [7], in test [8], in test [9], in [10], in test [11] and in test [12] was “inactive” each time. For the same compound, the Potency result in test [13], in test [14] and in test [15] was “inactive” each time.
As to `NC(=O)c1ncn([C@@H]2O[C@H](CO)[C@@H](O)[C@H]2O)n1`, the Potency entry in test [1], in [2], in test [5], in test [6], in test [7] and in test [16] was “inactive” throughout. For the same compound, the Potency entry in [8], in test [9], in test [10], in [11], in test [12] and in test [14] was “inactive” each time. Besides, the Potency result in [15] is “inactive”. Also, the outcome in [17] was inactive. Moreover, in test [13], the Potency is 9.1 µM (active) and inactive.
Consider `c1cnc2c(c1)ccc1cccnc12`, for which the Potency entry in test [1], in test [5], in test [6], in [7], in [9] and in test [12] was “inactive” each time. Also, the Potency is 309 nM (active) and 306 nM (active) in test [2]; 1260 nM (active) in test [8]; 4.37 µM (active) and 6.11 µM (active) and 9.69 µM (active) in test [10]; 978 nM (active) and 1.37 µM (active) and inactive in test [11]; 2.76 µM (active) and 10.9 µM (active) and 24.3 µM (active) in test [13]; 10.1 µM (active) and 8.94 µM (active) and 10 µM (active) in test [15].
For `Nc1nc(N)c2nc(-c3ccccc3)c(N)nc2n1`, the Potency result in [3], in [4], in [5], in test [6], in test [16] and in test [8] was “inactive” each time. Moreover, the Potency result in test [9], in test [11], in test [12] and in test [15] was “inactive” each time. Further, the Potency in [7] is 22.1 µM (active) and 19 µM (active); in test [13] it was 49.1 µM (active) and 61.1 µM (active) and 26.6 µM (active); in [14] it was 64 µM (active) and inactive. Also, in test [17], the outcome was inactive.
As to `C[Si](C)(C)N[Si](C)(C)C`, the Potency entry in [1], in [2], in [3], in [4], in test [5] and in test [6] was “inactive” throughout. For the same compound, the Potency result in [7], in [8], in test [9], in [10], in test [11] and in [12] was “inactive” each time. The Potency entry in [14] was “inactive”. Moreover, in [13], the Potency was 60.6 µM (active) and inactive.
Regarding `CCN(CC)CCNC(=O)c1ccc(N)cc1`, the Potency entry in test [1], in test [2], in [3], in test [4], in test [6] and in test [7] was “inactive” throughout. Moreover, the Potency entry in [8], in [9], in test [11] and in [12] was “inactive” throughout.
Regarding `CS(=O)(=O)c1ccc(Cl)cc1`, the Potency entry in test [1], in [2], in test [3], in [4], in test [5] and in [6] was “inactive” in each case. For the same compound, the Potency result in [7], in test [8], in [9], in test [11], in test [12] and in test [13] was “inactive” each time. Besides, the Potency entry in test [14] was “inactive”.
